We go through 40 molecules from PubChem BioAssay (NCI).

This is part of a sample that, as a whole, favours compounds with a hit. Of some 83,000 tested, about 20% had one in any assay.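 How to read the values: 0–100, growth inhibition (40 = 60% inhibited); 0, no net growth; -100 to 0, cell death (-40 = 40% of starting cells died; -100 = all dead).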 A number with no mark means an inactive call. The source made the active and inactive calls. Rule for the calls: active = growth percent below 10; inactive = the rest.

In this assay the test system is MDA-MB-468 breast. The experiment in a line: NCI-60 one-dose screen, 48 h (100 = growth as untreated, 0 = no growth, -100 = all killed). To be noted: 10 µM unless noted.
For the molecule `O=C(O)CCC(=O)OC(C1CO1)C(OC(=O)CCC(=O)O)C1CO1` (stereo not given), the growth was 99%.

For the molecule `Cc1[nH]c2ccc(F)cc2c1CCNC(=O)C1CCN(C(=O)c2ccc(-c3ccccc3)cc2)CC1`, the growth was 48.5%.

`COc1ccc(/C=C(/C(=O)N2CCN(c3ccc(C)cc3)CC2)c2cc(OC)c(OC)c(OC)c2)cc1N`: the growth was 29.6%.

With `COc1ccc(C/C(C)=C(/c2ccc(OCCN(C)C)cc2)c2ccc(OC(=O)NCc3ccccc3)cc2)cc1`, the growth was 67.6%.

Consider `CCOC(=O)c1c(N)c(C#N)cn1Cc1ccc(Cl)cc1Cl`, for which the growth is 45.2%.

With `CC(C)(C)[Si](C)(C)OC1[C@@H](CNC(N)=O)O[C@@H](n2cnc3c(NC(=O)Nc4ccccc4)ncnc32)[C@H]1O[Si](C)(C)C(C)(C)C` (stereo not given in full), the growth is 85.2%.

Regarding `O=C(NCCCCCCNC(=O)OCc1ccc2c(Cl)cc(Cl)c(O)c2n1)OCc1ccc2c(Cl)cc(Cl)c(O)c2n1`, the growth is -62.7% (active).

In the case of `COc1ccccc1N1CCN(C(=S)Nc2ccccc2)CC1`, the growth is 97%.

For `COc1ccc(OC)c(NC(=O)c2cc3oc4ccccc4c3cc2O)c1`, the growth was 96.9%.

Take `Nc1cc(-c2ccc(Cl)cc2)nn1-c1nc2ccccc2nc1Cc1ccccc1`: the growth was 75.7%.

On to `N=c1ccn2c(n1)O[C@@H]1[C@@H](O)[C@H](CO)O[C@@H]12`, for which the growth is 77.1%.

Take `C(=C(\C1=NCCN1)n1cnc2ccccc21)/c1cccc2ccccc12`: the growth is 80.6%.

On to `N#CCCN=Nc1c(O)[nH]c2ccc([N+](=O)[O-])cc12`, for which the growth is 99.7%.

`Fc1ccc2nc3c(cc2c1)CSc1nnc(-c2ccc[nH]c2=S)n1N3`: the growth is 105%.

Turning to `Nc1c(C(=O)Nc2ccc(C(F)(F)F)cc2)sc2nc(-c3cnccn3)cc(-c3cccs3)c12`, the growth was 69.9%.

Turning to `CNC(=S)Sc1ccc([N+](=O)[O-])cc1[N+](=O)[O-]`, the growth was 35.6%.

`OCC12CCCC(CO)(COC1)C2O` (stereo not given): the growth was 109%.

On to `O=C(N/N=C/c1ccco1)c1[nH]c2ccc(Br)cc2c1-c1ccccc1`, for which the growth is 14.9%.

Take `COc1cccc2c1C(=O)c1c(O)c3c(c(O)c1C2=O)C[C@@](O)(C(=O)CO)C[C@@H]3OC1CC(OC(C)=O)C(OC(C)=O)C(C)O1` (stereo not given in full): the growth is -25.8% (active).

For the molecule `OC(c1cc(-c2cccc(Cl)c2)nc2ccccc12)C1CCCCN1` (stereo not given), the growth is -77.5% (active).

In the case of `Oc1ccc(N=Cc2ccccc2)cc1`, the growth is 53.9%.

With `CNc1ccc(Br)c2c1C(=O)c1ccccc1C2=O`, the growth is 112%.

Take `COC(=O)C1(C(=O)OC)C2C(=O)C3C(C21)C3(C(=O)OC(C)(C)C)C(=O)OC(C)(C)C` (stereo not given): the growth is 99.4%.

In the case of `CCCCCCNC(=O)Oc1ccc(/C(=C(\C)c2ccc(Cl)cc2)c2ccc(OCCN(CC)CC)cc2)cc1`, the growth was 52.4%.

Take `Cn1cc(-c2nc(-c3cn(C)c4ncccc34)cs2)c2ccccc21`: the growth was -21.1% (active).

In the case of `Cn1cc(-c2nnc(-c3cn(C)c4ncccc34)o2)c2ccccc21`, the growth was -11.4% (active).

Turning to `Cc1cc(=O)oc2cc(OCc3nn4c(Nc5nc6ccccc6s5)c(-c5ccccc5)nc4s3)ccc12`, the growth is 89.9%.

For `CCc1ccccc1-n1c(-c2ccc(Cl)cc2)cc(-c2ccc(OC)cc2)c(C#N)c1=O`, the growth was 104%.

Take `O=C1c2c(c3c4ccccc4[nH]c3c3ccc4ccccc4c23)C(=O)N1CCN1CCCCC1`: the growth is -0.798% (active).

As to `C#CCOC(=O)C(N)CS` (stereo not given), the growth was 97.3%.

For `COc1ccc(-c2nc(Cl)c3c(C)nn(-c4ccc(F)cc4)c3n2)cc1`, the growth is 105%.

`COc1cccc(C(=O)NCCCNc2cc(-c3cn(-c4ccccc4)nc3-c3cccc(OC)c3)ccn2)c1`: the growth was 29.1%.

As to `O=C(NO)c1ccc(Cn2c(=O)n(CCc3ccccc3)c(=O)c3ccccc32)cc1`, the growth was 40.9%.

Consider `O=C(/C=C/c1c[nH]c2ccccc12)c1ccc(O)c(CN2CCN(c3ccc(F)cc3)CC2)c1`, for which the growth was 97.4%.

Regarding `Cc1ccccc1C(=O)NN`, the growth is 121%.

For `COC(=O)C(O)c1ccccc1` (stereo not given), the growth was 112%.

As for `O=C(NCCNC(c1ccccc1)C(NCCNC(=O)c1ccccc1)c1ccccc1)c1ccccc1` (stereo not given), the growth is 81.5%.

Consider `NC(=O)c1c(NC(=O)c2ccccc2)sc2c1CCC(=O)C2`, for which the growth is -5.34% (active).

In the case of `CN(C)c1ccc(N)c2ccccc12`, the growth is 57.8%.

For the molecule `O=C1C2C(c3cccs3)C=C(c3ccc(Cl)cc3)N2C(=S)N1c1ccccc1` (stereo not given), the growth is 79.7%.
